Experimental data: PubChem BioAssay (NCI)
Values joined by “and” are separate entries in the source; they are usually repeats but may differ in a detail not shown here. Equal values may be shown once. The panel holds about 83,000 compounds, 20% with a hit somewhere; the sample as a whole holds those more often.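 Treatment: one concentration, 48 hours, 96-well format. Scoring: percent growth, with anything below 10 considered active.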 Active and inactive are the calls of the source.

What follows are molecules tested on MDA-MB-468 breast (assay: NCI-60 one-dose screen, 48 h (100 = growth as untreated, 0 = no growth, -100 = all killed)). Details: 10 µM unless noted.

Row | Compound | growth
1 | COc1cc(/C=N/NC(=O)c2ccccc2Nc2ccnc(C(F)(F)F)c2)ccc1O | 80.5% (inactive)
2 | COc1cccc(-c2nc3sccn3c2-c2ccnc(NCCN3CCCNS3(=O)=O)n2)c1 | 102% (inactive)
3 | O=C(Nc1ccc(CN2CCOCC2)cc1)c1[nH]ncc1Nc1ncnc2sccc12 | -25.6% (active)
4 | Nc1nc(N)c2nc(CNc3ccc(C(=O)NC(CCC(=O)O)C(=O)O)cc3)cnc2n1 (stereo not drawn) | 13.1% (inactive) and 12% (inactive)
5 | COc1ccc2nc3cc(Cl)ccc3c(Nc3ccc(N(C)C)cc3)c2c1 | 73.7% (inactive)
6 | C=C(C)[C@@H]1CC[C@]2(C(=O)N3CCN(C)CC3)CC[C@]3(C)[C@H](CC[C@@H]4[C@@]5(C)CC[C@H](OC(=O)c6ccccc6C(=O)O)C(C)(C)[C@@H]5CC[C@]43C)[C@@H]12 | 107% (inactive)
7 | CN(C)c1ccc(-c2cc(-c3cccc(NS(C)(=O)=O)c3)nc(N)c2C#N)cc1 | -20.1% (active)
8 | CC(=O)N1C(=S)NC(=O)C1CC(C)C (stereo not drawn) | 100% (inactive)
9 | CCCCCCCCCCCC1=NC(C)(C)CN1C(C)(C)CO | -16% (active)
10 | COc1ccc(Nc2nn3c(-c4ccccc4)cc(-c4ccccc4)nc3c2C(N)=O)c(OC)c1 | 43.5% (inactive)
11 | O=c1cc(-c2ccc(OCc3ccccc3)cc2)oc2c(I)c(OCc3ccccc3)cc(OCc3ccccc3)c12 | 102% (inactive)
12 | Cn1cc(-c2cc3ncnc(Nc4ccc(CC(=O)Nc5cc(C(C)(C)C)on5)cc4)c3s2)cn1 | 31.5% (inactive)
13 | CCC(C)C1NC(=O)C(CCNCS(=O)(=O)O)NC(=O)C(NC(=O)C(CCNCS(=O)(=O)O)NC(=O)C(NC(=O)C(CCNCS(=O)(=O)O)NC(=O)CCCCC(C)C)C(C)O)CCNC(=O)C(C(C)O)NC(=O)C(CCNCS(=O)(=O)O)NC(=O)C(CCNCS(=O)(=O)O)NC(=O)C(C(C)CC)NC1=O (stereo not drawn) | 16% (inactive)
